Unmarked numbers belong to inactive results. How the calls were made is not given here.
tested on: Botulinum neurotoxin type F light chain protease (Clostridium botulinum); experiment: Clostridium botulinum type F light chain protease inhibitors, microsphere substrate cleavage, validation (AID 588459); conditions: multiplex microsphere protease substrate cleavage assay, flow cytometry; at 10 µM; hits give high values

| SMILES | inhibition [%] |
| --- | --- |
| CCOCC(=O)Nc1nc2ccccc2s1 | -2.1 |
| COc1ccc(-c2coc3cc(OC(=O)N4CCOCC4)ccc3c2=O)cc1 | 4.3 |
| CCCCCCCCCC(=O)OCC(O)CO (stereo not given) | -3.5 |
| Cc1ccc2[nH]c3c(c2c1)CCNC3=O | -0.6 |
| CC(/C=C1\SC(=O)N(CCCC(=O)O)C1=O)=C\c1ccccc1 | 3.5 |
| COc1ccc(C(CC(=O)N2CCOCC2)C(C)C)cc1 (stereo not given) | -4.7 |
| CN(C)CCOC(C)(c1ccccc1)c1ccccn1 (stereo not given) | 1.4 |
| COc1ccc2c(c1OC)C(=O)OC2C1c2c(cc3c(c2OC)OCO3)CCN1C (stereo not given) | 0.2 |
| O=C(N1CCCC1)C12CC3CC(C1)CC(C(=O)N1CCCC1)(C3)C2 | -1.6 |
| Cc1ccccc1NC(=O)NCCc1c[nH]c2ccccc12 | -1.9 |
| COc1ccc2nc(NC(=O)Nc3ccccc3)sc2c1 | -3.1 |
| C[C@]12CCC(=O)C=C1CC[C@@H]1[C@@H]2[C@@H](O)C[C@@]2(C)[C@H]1CC[C@]2(O)C(=O)CO | 2.1 |
| CC1(C)O[C@@H]2C[C@H]3[C@@H]4C[C@H](F)C5=CC(=O)C=C[C@]5(C)[C@@]4(F)[C@@H](O)C[C@]3(C)[C@]2(C(=O)CO)O1 | -0.5 |
| CC(C)CN1CC(C(=O)O)CC1=O (stereo not given) | 3.8 |
| CCCCC[C@H](O)/C=C/[C@@H]1[C@@H](C/C=C\CCCC(=O)O)[C@H]2CO[C@@H]1C2 | 0.5 |
| C/C(=N\NC(=O)C1(C)CC1(Br)Br)c1ccc([N+](=O)[O-])cc1 (stereo not given) | 2.6 |
| CCCCNc1cc(C(=O)O)cc(S(N)(=O)=O)c1Oc1ccccc1 | 2.6 |
| Nc1cnn(C2OC(CO)C(O)C2O)c(=O)n1 (stereo not given) | 0.5 |
| COc1ccc(C2C3CCCCC3(O)CCN2C(=O)c2cccs2)cc1 (stereo not given) | 2.8 |
| CC(C)CC(=O)NC(NC(=O)CC(C)C)c1cccc([N+](=O)[O-])c1 | 1.7 |

| SMILES | inhibition [%] |
| --- | --- |
| CC(=O)CSc1ncnc2c1cnn2-c1ccccc1 | 2.3 |
| CCOc1ccc(N2C(=O)CC(NCCNc3ccc([N+](=O)[O-])cn3)C2=O)cc1 (stereo not given) | 0.9 |
| CC1=CC(=O)c2ccccc2C1=O | -2.1 |
| Cc1ncc([N+](=O)[O-])n1CC(O)CCl (stereo not given) | 3.5 |
| COc1ccc(Cc2noc(CN(C)CC3(N4CCOCC4)CCCCC3)n2)cc1OC | 7.7 |
| Cc1ccc(Nc2ncccc2C(=O)O)cc1C | 0.8 |
| Cc1[nH]c2ccccc2c1C(=O)C(=O)NCc1ccco1 | 0.1 |
| C#C[C@]1(O)CC[C@H]2[C@@H]3CCc4cc(OC)ccc4[C@H]3CC[C@@]21C | 0.9 |
| COc1cc2c(cc1OC)C1(CCCC1)CNC2c1cccc([N+](=O)[O-])c1 (stereo not given) | 1 |
| CC(=O)NC1C(OCCOc2ccc(Cl)cc2Cl)OC(COC(C)=O)C(OC(C)=O)C1OC(C)=O (stereo not given) | -1.5 |
| C[C@H](NC(=O)Nc1ccccc1F)C(=O)O | -3.8 |
| COc1ccc(CCN2C(=O)CSC2c2ccc(OC)c(OC)c2)cc1OC (stereo not given) | -3.4 |
| CCN(CC)CCNC(=O)c1cc(S(C)(=O)=O)ccc1OC | 2.7 |
| OCCN1CCN(CCCN2c3ccccc3Sc3ccc(Cl)cc32)CC1 | -0.8 |
| COc1cccc(OC2OC3COC(C)(C)OC3C(O)C2NC(C)=O)c1 (stereo not given) | -0.8 |
| CCSc1nc(O)c(C2OC(=O)c3c2ccc(OC)c3OC)c(=O)n1CC (stereo not given) | -0.7 |
| Cc1ccc(CSCC(=O)NCCCN2CCOCC2)cc1 | 1.4 |
| C[C@H]1C[C@H]2[C@@H]3CCC4=CC(=O)C=C[C@]4(C)[C@@]3(Cl)[C@@H](O)C[C@]2(C)[C@@]1(O)C(=O)CO | 4.5 |
| CCn1cc(CN2N=C(C)CC2c2ccccc2)c(C)n1 (stereo not given) | -0.5 |
| COC(=O)c1ccc2c(c1)C(=O)/C(=C/c1ccc(O)cc1)O2 | -0.8 |
